ST2 inh = inhibitors of human ST2 (IL1RL1) binding to IL-33, primary screen, biochemical, AlphaLISA. inhibition, % for hits at 17 µM. 78,000 tested, 2.3% active. AID 1259354, 2018. AlphaLISA ST2-Fc/biotin-IL-33 interaction, 1 h; in the data active means inhibition above about 30%
Target sequence (Q01638 whole entry, looked up): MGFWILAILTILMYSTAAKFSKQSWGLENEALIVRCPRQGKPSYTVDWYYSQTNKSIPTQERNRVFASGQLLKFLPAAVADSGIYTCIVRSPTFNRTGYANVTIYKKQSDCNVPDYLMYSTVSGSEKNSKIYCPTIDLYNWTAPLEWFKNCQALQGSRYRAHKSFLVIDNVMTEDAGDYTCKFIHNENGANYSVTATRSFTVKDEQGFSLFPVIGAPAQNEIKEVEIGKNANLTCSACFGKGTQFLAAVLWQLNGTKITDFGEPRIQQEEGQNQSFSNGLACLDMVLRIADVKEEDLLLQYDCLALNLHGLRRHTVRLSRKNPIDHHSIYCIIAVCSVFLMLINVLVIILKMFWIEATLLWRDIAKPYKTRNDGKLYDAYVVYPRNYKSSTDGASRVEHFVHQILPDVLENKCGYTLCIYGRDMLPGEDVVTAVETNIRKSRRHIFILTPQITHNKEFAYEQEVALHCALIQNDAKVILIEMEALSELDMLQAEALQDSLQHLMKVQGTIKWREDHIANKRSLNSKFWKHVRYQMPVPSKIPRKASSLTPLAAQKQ
Numbers without * were called inactive; i = inactive; ! = a repeat was not active. This excerpt belongs to a sample that is enriched for hits.

SMILES	ST2 inh
Cc1ccccc1C(=NS(=O)(=O)c1ccccc1)Nc1ccccc1	i
Cc1ccc(C)c(CN2C(=O)CSc3ccc(C(=O)NCCC(C)C)cc32)c1	i
O=C(c1ccccc1)c1ccc(N2CCN(C(=O)c3cccc(F)c3)CC2)c(F)c1	i
COc1ccc(C(=O)O/N=C(/N)Cc2ccc(Cl)cc2)cc1	i
COC(=O)c1c(NC(=O)c2ccc(F)cc2)sc2c1CCN(C(C)C)C2	i
COc1ccc(Cl)cc1C(=O)Nc1ccc(Nc2nc(C)cc(Nc3ccccc3)n2)cc1	i
COc1ccc(C(=O)N2CCCc3ccccc32)cc1	i
O=C(c1ccc(-c2ccccc2)cc1)N1Cc2[nH]cnc2C[C@H]1c1nc(-c2ccc3c(c2)OCO3)no1	i
CSCCC(C(=O)O)N1C(=O)C2C3c4ccccc4C(c4ccccc43)C2C1=O (stereo not drawn)	i
COc1cccc2cc(C(N)=O)c(=Nc3ccc(-c4ccccc4)cc3)oc12	i
CCOc1ccc(S(=O)(=O)N(CC(=O)NCC2CCCO2)c2ccccc2)cc1 (stereo not drawn)	i
Cc1cccc(C)c1NS(=O)(=O)c1ccc(Br)cc1	i
N=C1C(c2nc3ccccc3s2)=C(O)CN1CCN1CCOCC1	i
Cc1sc(NC(=O)C(C)(C)C)c(C(=O)O)c1C	i
CC1CCCC(NC(=O)CN2C(=O)CSc3ccc(S(=O)(=O)N4CCCC4)cc32)C1C (stereo not drawn)	i
COc1cc(C(=O)NCC(C)NC(=O)c2cc(OC)c(OC)c(OC)c2)cc(OC)c1OC (stereo not drawn)	i
CC(=O)C1=C(c2ccccc2)C(=O)c2ccccc2C1=O	48%*
N#Cc1nc(COc2ccc(Br)cc2)oc1NCCN1CCOCC1	i
Cn1cncc1-c1nnc([C@H]2CCN(Cc3ccccc3)C2)o1	i
CC(C)N(CC1CC1)C(=O)c1ccccc1N1CCC(=O)NC1=O	i
CCCOc1ccc(OCCSc2nc3ccccc3c(=O)[nH]2)cc1	i
CCCOc1ccccc1C1CC(=O)C2=C(C1)Nc1ccccc1NC2c1ccc(OC)cc1 (stereo not drawn)	i
O=[N+]([O-])c1ccc(CN2CCN(Cc3ccccc3)CC2)o1	i
OCCOc1ccccc1OCCO	i
CCOC(=O)C1CCN(S(=O)(=O)c2ccc3c(c2)CCN3C(=O)C2CC2)CC1	i
SMILES	ST2 inh
COc1ccc(C(=O)N2C[C@H](O)[C@@H](N3CCC(OCc4ccccn4)CC3)C2)cc1	i
CN(C)c1ccc(CN2CCN(c3ccc([N+](=O)[O-])cc3)CC2)cc1	51%*
c1ccc(CC2CN(Cc3cccn3-c3ccccn3)CCO2)cc1 (stereo not drawn)	i
Cc1cc(CN2C(=O)C(=O)c3ccccc32)c(C)cc1CN1C(=O)C(=O)c2ccccc21	i
O=[N+]([O-])c1cc2c(cc1C=Nc1ccc3oc(-c4cccc(F)c4)nc3c1)OCO2	i
O=C(O)C1C2C=CC(O2)C1C(=O)Nc1ccc2c(c1)OCO2 (stereo not drawn)	31%*
COc1ccc2c(c1)sc(=NC(=O)CSCC(=O)N1CCCc3ccccc31)n2C	i
Cc1ccc(-c2nc(S(=O)(=O)c3ccccc3)c(NCc3ccco3)o2)cc1	i
COc1ccc(C2=NN(CN3C(=O)C(=O)c4ccccc43)C(c3ccccc3)C2)cc1 (stereo not drawn)	36%*
Cc1ccc(C)c(S(=O)(=O)N2CCN(c3nc(C)cc(Nc4ccccc4)n3)CC2)c1	i
O=[N+]([O-])c1cc(Cl)ccc1NCCNCCO	i
COc1cc(OC)cc(C(=O)NCC2CCCN(C(=O)CCc3cnccn3)C2)c1 (stereo not drawn)	i
Cc1[nH]nc2c1C(c1cc(Br)cs1)C(C#N)=C(N)O2 (stereo not drawn)	33%*
COc1ccccc1/C=C/C1=NC(=C\c2ccc(C(C)C)cc2)/C(=O)O1	45%*
Cc1nn(C)c(C)c1CN(C(=O)c1ccc(-n2cc(NC(=O)c3cccnc3)cn2)cc1)C1CC1	i
Cc1ccc(C)c(NC(=O)Cn2nnc(-c3ccccc3Cl)n2)c1	i
N#Cc1ccc(C2C3=C(CCCC3=O)Nc3nc(SCc4ccccc4)nn32)cc1 (stereo not drawn)	i
Cc1c(Cl)ccc(S(=O)(=O)N2CCN(c3ccc(F)cc3)CC2)c1Cl	i
Cc1ccc(CS(=O)(=O)NCc2cnn3ccccc23)cc1	i
CC1CCc2c(sc(NC(=O)c3ccccc3Cl)c2C(=O)NCc2ccco2)C1 (stereo not drawn)	i
COc1ccc(C(=O)O/N=C2\c3ccccc3-c3nc4ccccc4nc32)cc1	i
CCCc1nc2oc3c(-c4ccccc4)c(C(=O)O)c(C)nc3c2c2c1COC(C)(C)C2	i
COC(=O)c1ccc(CN2CCCCC2C(=O)Nc2ccc(Oc3cccnc3)cc2)cc1 (stereo not drawn)	i
COc1cc(-c2ccc3cc[nH]c3c2)cc(OC)c1OC	i
O=c1oc2ccccc2c(O)c1C=Nc1cccc(C(F)(F)F)c1	i
SMILES	ST2 inh
O=[N+]([O-])c1cc(Nc2ccccc2)c(C=Nc2ccccc2)c([N+](=O)[O-])c1	66%*
COc1cc2c(cc1OC)C(C)N(CCC#N)CC2 (stereo not drawn)	i
N#CC1=C(N)OC2=C(C(=O)CCC2)C1c1cccc([N+](=O)[O-])c1 (stereo not drawn)	i
COc1ccccc1N=c1oc2ccccc2cc1C(=O)Nc1ccccc1	41%*
Cc1ccn2cc(-c3ccc(Cl)cc3)nc2c1	i
CCOc1ccc(C(=O)Nc2c(C)cccc2CC)cc1[N+](=O)[O-]	i
CC(=O)Nc1ccc(OCC(=O)Nc2c(C)cccc2C)cc1	i
O=C(CN1C(=O)c2ccccc2C1=O)Nc1ccc(Br)cc1	34%*
O=C(c1ccc(N2CCC(NCC3(N4CCOCC4)CCCC3)CC2)cc1)N1CCCC(O)C1 (stereo not drawn)	31%*
N#Cc1sc2nc(-c3cccs3)cc(C(F)(F)F)c2c1N	i
COc1ccc(N2CCN(Cc3ccc4nonc4c3)C(C)C2)cc1 (stereo not drawn)	31%*
COc1ccccc1/C=C1\SC(N2CC(C)OC(C)C2)=NC1=O (stereo not drawn)	i
COC(=O)[C@H]1CN(C(=O)NC(C)C)CCN1C(=O)c1cccs1	i
COc1cc(/C=C2\C=C(c3ccc(Cl)cc3)OC2=O)cc(I)c1OC	i
O=C1CCCN1CCCC(=O)N1CCCC(Nc2cccc(F)c2)C1 (stereo not drawn)	i
CC1=CC(C)(C)N(C(=O)CN2C(=O)c3cccc([N+](=O)[O-])c3C2=O)c2ccccc21	32%*
COc1ccc(-c2ccnc(N)c2)c(OC)c1	i
COc1cc(C2C(C#N)=C(N)OC3=C2C(=O)CCC3)cc(Br)c1OC (stereo not drawn)	i
COC(=O)c1ccc(-c2cc(/C=C/c3[nH]c(=O)[nH]c(=O)c3[N+](=O)[O-])co2)cc1	i
CC(=O)Nc1ccc(-c2nc3cc4sc(-c5ccc(NC(C)=O)cc5)nc4cc3s2)cc1	i
COc1ccc(-c2cc3ccccn3c2)c(OC)c1	50%*
c1ccc(CSc2nnc(SCc3ccccc3)s2)cc1	i
CCOC(=O)c1ccc(-c2ccc(/C=C/c3[nH]c(=O)[nH]c(=O)c3[N+](=O)[O-])o2)cc1	i
Cc1cccc2[nH]c(C3CCCN3C(=O)C3=NNC(=O)CC3)nc12 (stereo not drawn)	i
CC(=O)N1/C(=C/c2ccc([N+](=O)[O-])cc2)C(=O)c2ccccc21	51%*
SMILES	ST2 inh
O=C1OC(c2ccccc2)=C/C1=C\c1c(Cl)cccc1Cl	46%*
CCN1C(=O)CC(c2ccccc2)Sc2ccccc21 (stereo not drawn)	i
CS(=O)(=O)CCn1cnc(-c2ccccc2)c1-c1cc2ccccc2o1	i
CCCn1cnc2cc(NCc3ccncc3)ccc21	i
O=C(Nc1cccc(NC(=O)c2ccco2)c1)c1cccc(Br)c1	53%*
COc1ccc(C2CC(c3cccs3)=NN2S(=O)(=O)c2ccc(C)cc2)cc1 (stereo not drawn)	32%*!
Cn1c(=O)c2c(nc(NCc3ccco3)n2Cc2c(F)cccc2Cl)n(C)c1=O	i

Screening data from PubChem.
